# Reference: PMC11006913
# Residue numbers refer to the chain shown, from its start.
# What was measured:
# Experiment in all cases: PBM; 200 nM protein, PBS
# Settings in all cases: dsDNA, one strand shown
# HOXB4 [1] = target: HOXB4 (Homo sapiens, UniProt P17483 148-234)
# PAX4 [2] = target: T1, PAX4 (Homo sapiens, UniProt O43316 9-242, R200K)
# T1 sequence: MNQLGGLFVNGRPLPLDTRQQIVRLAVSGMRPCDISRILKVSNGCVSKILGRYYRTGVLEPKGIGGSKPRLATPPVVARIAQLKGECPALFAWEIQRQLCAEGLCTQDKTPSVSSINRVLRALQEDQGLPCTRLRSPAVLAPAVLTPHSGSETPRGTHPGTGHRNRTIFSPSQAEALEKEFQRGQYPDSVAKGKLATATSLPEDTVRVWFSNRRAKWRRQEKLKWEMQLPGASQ
# PAX4 [3] = target: T2, PAX4 (Homo sapiens, UniProt O43316 9-242)
# T2 sequence: T1 sequence with K192R
# HOXB4 [4] = target: HOXB4 (Homo sapiens, UniProt P17483 148-234, V174I)
# Chain of HOXB4 (Homo sapiens, UniProt P17483 148-234, V174I) (P17483 148-234 V174I): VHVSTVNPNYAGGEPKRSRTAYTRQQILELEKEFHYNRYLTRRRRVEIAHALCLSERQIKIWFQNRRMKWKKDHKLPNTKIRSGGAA
# ALX3 [5] = target: ALX3 (Homo sapiens, UniProt O95076 139-225, N203Q)
# Chain of ALX3 (Homo sapiens, UniProt O95076 139-225, N203Q) (O95076 139-225 N203Q): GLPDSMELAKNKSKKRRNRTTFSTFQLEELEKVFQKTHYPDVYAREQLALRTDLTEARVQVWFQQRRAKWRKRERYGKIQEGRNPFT
# PAX4 [6] = target: T3, PAX4 (Homo sapiens, UniProt O43316 9-242, R200Q)
# T3 sequence: T1 sequence with K192Q
# PAX4 [7] = target: T4, PAX4 (Homo sapiens, UniProt O43316 9-242, F177V)
# T4 sequence: T1 sequence with F169V, K192R
# ALX3 [8] = target: ALX3 (Homo sapiens, UniProt O95076 139-225)
# Chain of ALX3 (Homo sapiens, UniProt O95076 139-225) (O95076 139-225): as the sequence (O95076 139-225 N203Q) above, with Q65N counted along it
# PAX4 [9] = target: T5, PAX4 (Homo sapiens, UniProt O43316 9-242, F177Y)
# T5 sequence: T1 sequence with F169Y, K192R
# ALX3 [10] = target: ALX3 (Homo sapiens, UniProt O95076 139-225, L168Q)
# Chain of ALX3 (Homo sapiens, UniProt O95076 139-225, L168Q) (O95076 139-225 L168Q): as the sequence (O95076 139-225 N203Q) above, with L30Q, Q65N counted along it
# ALX3 [11] = target: ALX3 (Homo sapiens, UniProt O95076 139-225, L168V)
# Chain of ALX3 (Homo sapiens, UniProt O95076 139-225, L168V) (O95076 139-225 L168V): as the sequence (O95076 139-225 N203Q) above, with L30V, Q65N counted along it
# PAX4 [12] = target: T6, PAX4 (Homo sapiens, UniProt O43316 9-242, R227W)
# T6 sequence: T1 sequence with K192R, R219W
# ALX3 [13] = target: ALX3 (Homo sapiens, UniProt O95076 139-225, N203S)
# Chain of ALX3 (Homo sapiens, UniProt O95076 139-225, N203S) (O95076 139-225 N203S): as the sequence (O95076 139-225 N203Q) above, with Q65S counted along it
# HOXA7 [14] = target: HOXA7 (Homo sapiens, UniProt P31268 116-202)
# Chain of HOXA7 (Homo sapiens, UniProt P31268 116-202) (P31268 116-202): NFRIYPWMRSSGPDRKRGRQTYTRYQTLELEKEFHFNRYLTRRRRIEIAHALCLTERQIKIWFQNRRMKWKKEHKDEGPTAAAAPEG
# HOXA7 [15] = target: HOXA7 (Homo sapiens, UniProt P31268 116-202, W177C)
# Chain of HOXA7 (Homo sapiens, UniProt P31268 116-202, W177C) (P31268 116-202 W177C): as the sequence (P31268 116-202) above, with W62C counted along it
# ALX4 [16] = target: ALX4 (Homo sapiens, UniProt Q9H161 200-286)
# Chain of ALX4 (Homo sapiens, UniProt Q9H161 200-286) (Q9H161 200-286): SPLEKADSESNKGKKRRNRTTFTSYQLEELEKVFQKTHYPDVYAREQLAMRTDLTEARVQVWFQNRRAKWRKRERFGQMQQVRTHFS
# ALX4 [17] = target: ALX4 (Homo sapiens, UniProt Q9H161 200-286, Q225E)
# Chain of ALX4 (Homo sapiens, UniProt Q9H161 200-286, Q225E) (Q9H161 200-286 Q225E): as the sequence (Q9H161 200-286) above, with Q26E counted along it
# Chain of HOXB4 (Homo sapiens, UniProt P17483 148-234) (P17483 148-234): as the sequence (P17483 148-234 V174I) above, with I27V counted along it
sequence,measurement,setting,value
CGCTGGCC,binding signal,HOXB4 [1],"7.45 upbm affinity estimate (log intensity, higher = more binding, comparable within an allelic series)"
same,binding signal,PAX4 [2],"8.99 upbm affinity estimate (log intensity, higher = more binding, comparable within an allelic series)"
same,binding signal,PAX4 [3],"9.12 upbm affinity estimate (log intensity, higher = more binding, comparable within an allelic series)"
same,binding signal,HOXB4 [4],"7.53 upbm affinity estimate (log intensity, higher = more binding, comparable within an allelic series)"
same,binding signal,ALX3 [5],"7.62 upbm affinity estimate (log intensity, higher = more binding, comparable within an allelic series)"
same,binding signal,PAX4 [6],"9.12 upbm affinity estimate (log intensity, higher = more binding, comparable within an allelic series)"
same,binding signal,PAX4 [7],"9.1 upbm affinity estimate (log intensity, higher = more binding, comparable within an allelic series)"
same,binding signal,ALX3 [8],"7.39 upbm affinity estimate (log intensity, higher = more binding, comparable within an allelic series)"
same,binding signal,PAX4 [9],"9.14 upbm affinity estimate (log intensity, higher = more binding, comparable within an allelic series)"
same,binding signal,ALX3 [10],"7.58 upbm affinity estimate (log intensity, higher = more binding, comparable within an allelic series)"
same,binding signal,ALX3 [11],"7.61 upbm affinity estimate (log intensity, higher = more binding, comparable within an allelic series)"
same,binding signal,PAX4 [12],"9.18 upbm affinity estimate (log intensity, higher = more binding, comparable within an allelic series)"
same,binding signal,ALX3 [13],"7.65 upbm affinity estimate (log intensity, higher = more binding, comparable within an allelic series)"
AATGGTCA,binding signal,HOXB4 [1],"10.4 upbm affinity estimate (log intensity, higher = more binding, comparable within an allelic series)"
same,binding signal,HOXB4 [4],"10.5 upbm affinity estimate (log intensity, higher = more binding, comparable within an allelic series)"
CCTGTCCC,binding signal,HOXB4 [1],"7.61 upbm affinity estimate (log intensity, higher = more binding, comparable within an allelic series)"
same,binding signal,HOXB4 [4],"7.76 upbm affinity estimate (log intensity, higher = more binding, comparable within an allelic series)"
CGGCAGAG,binding signal,HOXB4 [1],"7.39 upbm affinity estimate (log intensity, higher = more binding, comparable within an allelic series)"
same,binding signal,HOXA7 [14],"8.53 upbm affinity estimate (log intensity, higher = more binding, comparable within an allelic series)"
same,binding signal,HOXB4 [4],"7.51 upbm affinity estimate (log intensity, higher = more binding, comparable within an allelic series)"
same,binding signal,HOXA7 [15],"8.39 upbm affinity estimate (log intensity, higher = more binding, comparable within an allelic series)"
GTCGATGA,binding signal,HOXB4 [1],"9.83 upbm affinity estimate (log intensity, higher = more binding, comparable within an allelic series)"
same,binding signal,HOXB4 [4],"9.24 upbm affinity estimate (log intensity, higher = more binding, comparable within an allelic series)"
CCAGCTCG,binding signal,HOXB4 [1],"7.72 upbm affinity estimate (log intensity, higher = more binding, comparable within an allelic series)"
same,binding signal,ALX4 [16],"8.09 upbm affinity estimate (log intensity, higher = more binding, comparable within an allelic series)"
same,binding signal,ALX4 [17],"8.29 upbm affinity estimate (log intensity, higher = more binding, comparable within an allelic series)"
same,binding signal,HOXB4 [4],"7.66 upbm affinity estimate (log intensity, higher = more binding, comparable within an allelic series)"
GCGGCTGA,binding signal,HOXB4 [1],"7.8 upbm affinity estimate (log intensity, higher = more binding, comparable within an allelic series)"
same,binding signal,HOXB4 [4],"7.53 upbm affinity estimate (log intensity, higher = more binding, comparable within an allelic series)"
CGCCGACG,binding signal,HOXB4 [1],"7.65 upbm affinity estimate (log intensity, higher = more binding, comparable within an allelic series)"
same,binding signal,HOXB4 [4],"7.86 upbm affinity estimate (log intensity, higher = more binding, comparable within an allelic series)"
AGCCCCCA,binding signal,HOXB4 [1],"7.49 upbm affinity estimate (log intensity, higher = more binding, comparable within an allelic series)"
same,binding signal,HOXB4 [4],"7.6 upbm affinity estimate (log intensity, higher = more binding, comparable within an allelic series)"
CCGGGTTC,binding signal,HOXB4 [1],"7.62 upbm affinity estimate (log intensity, higher = more binding, comparable within an allelic series)"
same,binding signal,HOXB4 [4],"7.65 upbm affinity estimate (log intensity, higher = more binding, comparable within an allelic series)"
GTCCCAAC,binding signal,HOXB4 [1],"7.52 upbm affinity estimate (log intensity, higher = more binding, comparable within an allelic series)"
same,binding signal,HOXB4 [4],"7.63 upbm affinity estimate (log intensity, higher = more binding, comparable within an allelic series)"
CAACAGAG,binding signal,HOXB4 [1],"7.94 upbm affinity estimate (log intensity, higher = more binding, comparable within an allelic series)"
same,binding signal,HOXB4 [4],"7.66 upbm affinity estimate (log intensity, higher = more binding, comparable within an allelic series)"
AATTTCTG,binding signal,HOXB4 [1],"9.75 upbm affinity estimate (log intensity, higher = more binding, comparable within an allelic series)"
same,binding signal,HOXB4 [4],"9.62 upbm affinity estimate (log intensity, higher = more binding, comparable within an allelic series)"
AGGAGGAG,binding signal,HOXB4 [1],"7.49 upbm affinity estimate (log intensity, higher = more binding, comparable within an allelic series)"
same,binding signal,HOXB4 [4],"7.57 upbm affinity estimate (log intensity, higher = more binding, comparable within an allelic series)"
AATACAAG,binding signal,HOXB4 [1],"9.55 upbm affinity estimate (log intensity, higher = more binding, comparable within an allelic series)"
same,binding signal,HOXB4 [4],"9.49 upbm affinity estimate (log intensity, higher = more binding, comparable within an allelic series)"
GCTGGCGA,binding signal,HOXB4 [1],"7.41 upbm affinity estimate (log intensity, higher = more binding, comparable within an allelic series)"
same,binding signal,HOXB4 [4],"7.45 upbm affinity estimate (log intensity, higher = more binding, comparable within an allelic series)"
TCATTGGA,binding signal,HOXB4 [1],"10.1 upbm affinity estimate (log intensity, higher = more binding, comparable within an allelic series)"
same,binding signal,HOXB4 [4],"9.83 upbm affinity estimate (log intensity, higher = more binding, comparable within an allelic series)"
CCTCACCG,binding signal,HOXB4 [1],"7.41 upbm affinity estimate (log intensity, higher = more binding, comparable within an allelic series)"
same,binding signal,HOXB4 [4],"7.32 upbm affinity estimate (log intensity, higher = more binding, comparable within an allelic series)"
CAATAAGA,binding signal,HOXB4 [1],"9.65 upbm affinity estimate (log intensity, higher = more binding, comparable within an allelic series)"
same,binding signal,HOXB4 [4],"9.56 upbm affinity estimate (log intensity, higher = more binding, comparable within an allelic series)"
GCAATTTA,binding signal,HOXB4 [1],"11.5 upbm affinity estimate (log intensity, higher = more binding, comparable within an allelic series)"
same,binding signal,HOXB4 [4],"11.7 upbm affinity estimate (log intensity, higher = more binding, comparable within an allelic series)"
AGGTCCAC,binding signal,HOXB4 [1],"7.8 upbm affinity estimate (log intensity, higher = more binding, comparable within an allelic series)"
same,binding signal,HOXB4 [4],"7.65 upbm affinity estimate (log intensity, higher = more binding, comparable within an allelic series)"
AGCCGCGG,binding signal,HOXB4 [1],"7.58 upbm affinity estimate (log intensity, higher = more binding, comparable within an allelic series)"
same,binding signal,HOXB4 [4],"7.46 upbm affinity estimate (log intensity, higher = more binding, comparable within an allelic series)"
AAATGTTA,binding signal,HOXB4 [1],"10.3 upbm affinity estimate (log intensity, higher = more binding, comparable within an allelic series)"
same,binding signal,HOXB4 [4],"10.4 upbm affinity estimate (log intensity, higher = more binding, comparable within an allelic series)"
AATGTACC,binding signal,HOXB4 [1],"10.2 upbm affinity estimate (log intensity, higher = more binding, comparable within an allelic series)"
same,binding signal,HOXB4 [4],"10.3 upbm affinity estimate (log intensity, higher = more binding, comparable within an allelic series)"
CGAATCTC,binding signal,HOXB4 [1],"7.71 upbm affinity estimate (log intensity, higher = more binding, comparable within an allelic series)"
same,binding signal,HOXB4 [4],"7.74 upbm affinity estimate (log intensity, higher = more binding, comparable within an allelic series)"
CTGGCGAC,binding signal,HOXB4 [1],"7.56 upbm affinity estimate (log intensity, higher = more binding, comparable within an allelic series)"
same,binding signal,HOXB4 [4],"7.45 upbm affinity estimate (log intensity, higher = more binding, comparable within an allelic series)"
GAATAATC,binding signal,HOXB4 [1],"11.1 upbm affinity estimate (log intensity, higher = more binding, comparable within an allelic series)"
same,binding signal,HOXB4 [4],"11.3 upbm affinity estimate (log intensity, higher = more binding, comparable within an allelic series)"
CCGGTGAG,binding signal,HOXB4 [1],"7.55 upbm affinity estimate (log intensity, higher = more binding, comparable within an allelic series)"
same,binding signal,HOXB4 [4],"7.62 upbm affinity estimate (log intensity, higher = more binding, comparable within an allelic series)"
CCGTTATC,binding signal,HOXB4 [1],"9.78 upbm affinity estimate (log intensity, higher = more binding, comparable within an allelic series)"
same,binding signal,HOXB4 [4],"9.74 upbm affinity estimate (log intensity, higher = more binding, comparable within an allelic series)"
CAGGACGC,binding signal,HOXB4 [1],"7.75 upbm affinity estimate (log intensity, higher = more binding, comparable within an allelic series)"
same,binding signal,HOXB4 [4],"7.46 upbm affinity estimate (log intensity, higher = more binding, comparable within an allelic series)"
ACGCAATA,binding signal,HOXB4 [1],"9.72 upbm affinity estimate (log intensity, higher = more binding, comparable within an allelic series)"
same,binding signal,HOXB4 [4],"9.78 upbm affinity estimate (log intensity, higher = more binding, comparable within an allelic series)"
ATTAGTTG,binding signal,HOXB4 [1],"11.2 upbm affinity estimate (log intensity, higher = more binding, comparable within an allelic series)"
same,binding signal,HOXB4 [4],"11.5 upbm affinity estimate (log intensity, higher = more binding, comparable within an allelic series)"
CCGACGGA,binding signal,HOXB4 [1],"7.67 upbm affinity estimate (log intensity, higher = more binding, comparable within an allelic series)"
same,binding signal,HOXB4 [4],"7.56 upbm affinity estimate (log intensity, higher = more binding, comparable within an allelic series)"
ATCTATAA,binding signal,HOXB4 [1],"11 upbm affinity estimate (log intensity, higher = more binding, comparable within an allelic series)"
same,binding signal,HOXB4 [4],"11.1 upbm affinity estimate (log intensity, higher = more binding, comparable within an allelic series)"
AAGCCAAT,binding signal,HOXB4 [1],"10.3 upbm affinity estimate (log intensity, higher = more binding, comparable within an allelic series)"
same,binding signal,HOXB4 [4],"10.6 upbm affinity estimate (log intensity, higher = more binding, comparable within an allelic series)"
AGATGATG,binding signal,HOXB4 [1],"10.8 upbm affinity estimate (log intensity, higher = more binding, comparable within an allelic series)"
same,binding signal,HOXB4 [4],"11.1 upbm affinity estimate (log intensity, higher = more binding, comparable within an allelic series)"
CATCAGCG,binding signal,HOXB4 [1],"10.1 upbm affinity estimate (log intensity, higher = more binding, comparable within an allelic series)"
same,binding signal,HOXB4 [4],"10.3 upbm affinity estimate (log intensity, higher = more binding, comparable within an allelic series)"
CCAGTTGC,binding signal,HOXB4 [1],"7.75 upbm affinity estimate (log intensity, higher = more binding, comparable within an allelic series)"
same,binding signal,HOXB4 [4],"7.61 upbm affinity estimate (log intensity, higher = more binding, comparable within an allelic series)"
GGAGTAAA,binding signal,HOXB4 [1],"9.68 upbm affinity estimate (log intensity, higher = more binding, comparable within an allelic series)"
same,binding signal,HOXB4 [4],"9.73 upbm affinity estimate (log intensity, higher = more binding, comparable within an allelic series)"
AGAAATAA,binding signal,HOXB4 [1],"10.1 upbm affinity estimate (log intensity, higher = more binding, comparable within an allelic series)"
same,binding signal,HOXB4 [4],"10.1 upbm affinity estimate (log intensity, higher = more binding, comparable within an allelic series)"
GGACCGAC,binding signal,HOXB4 [1],"7.66 upbm affinity estimate (log intensity, higher = more binding, comparable within an allelic series)"
same,binding signal,HOXB4 [4],"7.41 upbm affinity estimate (log intensity, higher = more binding, comparable within an allelic series)"
ATAAAGTA,binding signal,HOXB4 [1],"10.5 upbm affinity estimate (log intensity, higher = more binding, comparable within an allelic series)"
same,binding signal,HOXB4 [4],"10.6 upbm affinity estimate (log intensity, higher = more binding, comparable within an allelic series)"
